Source: PubChem BioAssay (NCI)
The panel holds about 83,000 compounds, 20% with a hit somewhere; the sample as a whole holds those more often.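 Compound tested at a single concentration for 48 hours in 96-well plates; a percent growth value below 10 was scored as active.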 Active and inactive are the calls of the source.

What was measured:
Experiment in all cases: NCI-60 one-dose screen, 48 h (100 = growth as untreated, 0 = no growth, -100 = all killed)
SK-MEL-2 melanoma = details: 10 µM unless noted
EKVX NSCLC = details: 10 µM unless noted
SN12C renal = details: 10 µM unless noted
UO-31 renal = details: 10 µM unless noted
TK-10 renal = details: 10 µM unless noted
ACHN renal = details: 10 µM unless noted
CAKI-1 renal = details: 10 µM unless noted
A498 renal = details: 10 µM unless noted
CCRF-CEM leukemia = details: 10 µM unless noted
MOLT-4 leukemia = details: 10 µM unless noted
SR leukemia = details: 10 µM unless noted
OVCAR-8 ovarian = details: 10 µM unless noted
OVCAR-4 ovarian = details: 10 µM unless noted
SK-OV-3 ovarian = details: 10 µM
OVCAR-3 ovarian = details: 10 µM unless noted
HS 578T breast = details: 10 µM unless noted
RPMI-8226 leukemia = details: 10 µM
OVCAR-5 ovarian = details: 10 µM unless noted
IGROV1 ovarian = details: 10 µM unless noted
NCI/ADR-RES ovarian = details: 10 µM unless noted

Measured: growth

O=C(COc1ccc(/C=C2\CSc3ccccc3C2=O)cc1)c1ccc(Cl)cc1
inactive: SK-MEL-2 melanoma 95.1% | EKVX NSCLC 122% | SN12C renal 103% | UO-31 renal 89.8% | TK-10 renal 113% | ACHN renal 99% | CAKI-1 renal 96.5% | A498 renal 105% | CCRF-CEM leukemia 93.9% | MOLT-4 leukemia 82.1% | SR leukemia 93.1% | OVCAR-8 ovarian 110% | OVCAR-4 ovarian 107% | SK-OV-3 ovarian 107% | OVCAR-3 ovarian 96% | HS 578T breast 109%

O=C(NC1CC1)c1cc2n(n1)CC(c1ccccc1)N2 (stereo not drawn)
inactive: SK-MEL-2 melanoma 99.9% | EKVX NSCLC 83.7% | SN12C renal 102% | UO-31 renal 95.8% | TK-10 renal 102% | ACHN renal 106% | CAKI-1 renal 91.4% | CCRF-CEM leukemia 108% | MOLT-4 leukemia 109% | SR leukemia 104% | RPMI-8226 leukemia 112% | OVCAR-8 ovarian 105% | OVCAR-5 ovarian 95.9% | OVCAR-4 ovarian 104% | IGROV1 ovarian 100% | OVCAR-3 ovarian 112% | HS 578T breast 83.8% | NCI/ADR-RES ovarian 104%

COc1ccc(C2=NOC(CC(=O)N(CCO)CCO)C2)cc1OC1CCCC1 (stereo not drawn)
inactive: SK-MEL-2 melanoma 106% | EKVX NSCLC 91.5% | SN12C renal 104% | UO-31 renal 88.3% | TK-10 renal 98.9% | ACHN renal 104% | CAKI-1 renal 99.5% | CCRF-CEM leukemia 112% | MOLT-4 leukemia 125% | SR leukemia 106% | RPMI-8226 leukemia 106% | OVCAR-8 ovarian 102% | OVCAR-5 ovarian 98.5% | OVCAR-4 ovarian 102% | IGROV1 ovarian 106% | OVCAR-3 ovarian 114% | HS 578T breast 99.2%

Cc1cc(O)cc2c1[C@H]1CC[C@]3(C)[C@@H](O)CC[C@H]3[C@@H]1C=C2
inactive: SK-MEL-2 melanoma 86.4% | EKVX NSCLC 105% | SN12C renal 98.5% | UO-31 renal 98.4% | TK-10 renal 102% | ACHN renal 96.7% | CAKI-1 renal 108% | CCRF-CEM leukemia 69.4% | MOLT-4 leukemia 79% | SR leukemia 40.3% | RPMI-8226 leukemia 80.8% | OVCAR-8 ovarian 95.3% | OVCAR-5 ovarian 114% | OVCAR-4 ovarian 110% | SK-OV-3 ovarian 115% | IGROV1 ovarian 74.4% | OVCAR-3 ovarian 108% | HS 578T breast 86.5% | NCI/ADR-RES ovarian 53.2%

O=C1/C(=C/c2ccc(Cl)cc2)N=C(c2ccccc2)N1CCc1cccs1
inactive: SK-MEL-2 melanoma 69.5% | EKVX NSCLC 72.1% | SN12C renal 45.6% | UO-31 renal 48.4% | TK-10 renal 54.8% | ACHN renal 43% | CAKI-1 renal 58.1% | A498 renal 72.7% | CCRF-CEM leukemia 85.9% | RPMI-8226 leukemia 76.1% | OVCAR-8 ovarian 36.1% | OVCAR-5 ovarian 30.5% | OVCAR-4 ovarian 62.1% | SK-OV-3 ovarian 105% | IGROV1 ovarian 55.3% | OVCAR-3 ovarian 79.9% | HS 578T breast 67.7%

O=c1onc(-c2ccccc2)c2ccccc12
inactive: SK-MEL-2 melanoma 118% | EKVX NSCLC 121% | SN12C renal 101% | UO-31 renal 97.8% | TK-10 renal 114% | ACHN renal 112% | CAKI-1 renal 98.5% | A498 renal 83.1% | MOLT-4 leukemia 98.9% | SR leukemia 101% | RPMI-8226 leukemia 98.4% | OVCAR-8 ovarian 103% | OVCAR-5 ovarian 116% | OVCAR-4 ovarian 106% | SK-OV-3 ovarian 112% | IGROV1 ovarian 113% | OVCAR-3 ovarian 113% | NCI/ADR-RES ovarian 103%

O=C1C(Cl)=C(NCCCN2CCOCC2)C(=O)c2ccccc21
inactive: SK-MEL-2 melanoma 104% | EKVX NSCLC 112% | SN12C renal 82.8% | UO-31 renal 61% | TK-10 renal 131% | ACHN renal 108% | CAKI-1 renal 102% | A498 renal 110% | MOLT-4 leukemia 88.4% | SR leukemia 39.2% | OVCAR-8 ovarian 96.1% | OVCAR-5 ovarian 111% | OVCAR-4 ovarian 77.1% | SK-OV-3 ovarian 102% | IGROV1 ovarian 56.4% | OVCAR-3 ovarian 96.4% | HS 578T breast 99.7% | NCI/ADR-RES ovarian 99.1%

CCN1CCN(c2nc3ccccc3c3c(=O)c4cc(F)ccc4sc23)CC1
inactive: SK-MEL-2 melanoma 98.8% | EKVX NSCLC 82.8% | SN12C renal 80.7% | UO-31 renal 44% | TK-10 renal 85.2% | ACHN renal 59.4% | CAKI-1 renal 67.9% | A498 renal 28.9% | MOLT-4 leukemia 27.9% | RPMI-8226 leukemia 65.5% | OVCAR-8 ovarian 71% | OVCAR-5 ovarian 79.8% | OVCAR-4 ovarian 63% | IGROV1 ovarian 57% | OVCAR-3 ovarian 71% | HS 578T breast 62.1% | NCI/ADR-RES ovarian 78.3%
active: SR leukemia 0.85%

Cc1cc(NS(=O)(=O)c2ccc(NC(=O)COc3ccc(-c4cc5ccccc5[nH]4)cc3)cc2)no1
active: MOLT-4 leukemia -2.31% | SR leukemia -5.32% | OVCAR-3 ovarian -0.541% | NCI/ADR-RES ovarian 9.15%
inactive: SK-MEL-2 melanoma 27.3% | EKVX NSCLC 54.4% | SN12C renal 39.2% | UO-31 renal 26.4% | TK-10 renal 52.6% | ACHN renal 21.7% | CAKI-1 renal 57.5% | RPMI-8226 leukemia 24.9% | OVCAR-8 ovarian 32.3% | OVCAR-5 ovarian 52.3% | SK-OV-3 ovarian 13.7% | IGROV1 ovarian 35.3% | HS 578T breast 16.6%

O=C1c2cc(S(=O)(=O)O)ccc2C(=O)c2c1cccc2[N+](=O)[O-]
inactive: SK-MEL-2 melanoma 108% | EKVX NSCLC 120% | SN12C renal 103% | UO-31 renal 85.3% | TK-10 renal 116% | ACHN renal 111% | CAKI-1 renal 102% | CCRF-CEM leukemia 97.8% | MOLT-4 leukemia 100% | SR leukemia 98.2% | OVCAR-8 ovarian 95.6% | OVCAR-5 ovarian 110% | OVCAR-4 ovarian 115% | SK-OV-3 ovarian 106% | IGROV1 ovarian 120% | OVCAR-3 ovarian 114% | HS 578T breast 106%

O=C1C(N2CCOCC2)=Cc2cccc3cccc1c23
inactive: SK-MEL-2 melanoma 110% | EKVX NSCLC 60.9% | SN12C renal 106% | UO-31 renal 88.9% | TK-10 renal 98% | ACHN renal 96.3% | A498 renal 84.3% | CCRF-CEM leukemia 102% | MOLT-4 leukemia 18.2% | SR leukemia 40.8% | RPMI-8226 leukemia 105% | OVCAR-8 ovarian 96.1% | OVCAR-5 ovarian 103% | OVCAR-4 ovarian 90.5% | SK-OV-3 ovarian 95.8% | IGROV1 ovarian 112% | OVCAR-3 ovarian 101% | HS 578T breast 86.1% | NCI/ADR-RES ovarian 99.8%

COc1ccc(NS(=O)(=O)c2ccc(-c3cnc(C4CC4)o3)cc2)cc1
inactive: SK-MEL-2 melanoma 46.6% | EKVX NSCLC 69.9% | SN12C renal 81.5% | UO-31 renal 69.8% | TK-10 renal 79.8% | ACHN renal 80.6% | CAKI-1 renal 48.3% | MOLT-4 leukemia 48.6% | SR leukemia 40.8% | RPMI-8226 leukemia 74.9% | OVCAR-8 ovarian 81.5% | OVCAR-5 ovarian 78.6% | OVCAR-4 ovarian 60.8% | IGROV1 ovarian 62.8% | OVCAR-3 ovarian 27.4% | HS 578T breast 42.4% | NCI/ADR-RES ovarian 30.3%

O=c1[nH]c(=S)c2c(n1CCCO)CCC2
inactive: SK-MEL-2 melanoma 99.8% | EKVX NSCLC 91.2% | SN12C renal 99.7% | UO-31 renal 89.9% | TK-10 renal 102% | ACHN renal 103% | CAKI-1 renal 93.2% | CCRF-CEM leukemia 103% | MOLT-4 leukemia 104% | SR leukemia 97% | RPMI-8226 leukemia 101% | OVCAR-8 ovarian 102% | OVCAR-5 ovarian 99.4% | OVCAR-4 ovarian 102% | IGROV1 ovarian 103% | OVCAR-3 ovarian 110% | HS 578T breast 99.8% | NCI/ADR-RES ovarian 103%

O=C1c2c(c3c4cc(Br)ccc4[nH]c3c3ccc4ccccc4c23)C(=O)N1O
inactive: SK-MEL-2 melanoma 106% | EKVX NSCLC 87.3% | SN12C renal 92.2% | UO-31 renal 101% | TK-10 renal 117% | ACHN renal 73.3% | CAKI-1 renal 69.6% | CCRF-CEM leukemia 54.1% | MOLT-4 leukemia 68.5% | SR leukemia 33.9% | RPMI-8226 leukemia 58.9% | OVCAR-8 ovarian 84.1% | OVCAR-5 ovarian 111% | IGROV1 ovarian 70.2% | OVCAR-3 ovarian 107% | HS 578T breast 117% | NCI/ADR-RES ovarian 98.1%

COC(=O)c1c2c(c(C)[n+]([O-])c1C)C(=O)C=C(NCc1cccc(OC)c1)C2=O
active: SK-MEL-2 melanoma -64.6% | EKVX NSCLC -68.7% | SN12C renal -93.4% | UO-31 renal -62.5% | TK-10 renal 4.5% | ACHN renal -81.5% | CAKI-1 renal -32.6% | CCRF-CEM leukemia -17.1% | MOLT-4 leukemia -45.9% | SR leukemia -8.2% | RPMI-8226 leukemia -35.5% | OVCAR-8 ovarian -23.7% | OVCAR-5 ovarian -90.3% | IGROV1 ovarian -64% | OVCAR-3 ovarian -51% | HS 578T breast -22.2% | NCI/ADR-RES ovarian -25.6%

Cc1cccc2c(=O)c3c(sc12)c(NCCCN)nc1ccccc13
active: ACHN renal -82.9% | CAKI-1 renal 4.76% | CCRF-CEM leukemia 2.89% | MOLT-4 leukemia -18.3% | SR leukemia -5.48% | RPMI-8226 leukemia -29.9% | IGROV1 ovarian -24.1%
inactive: SK-MEL-2 melanoma 89.2% | EKVX NSCLC 40.6% | SN12C renal 22.1% | UO-31 renal 19.6% | TK-10 renal 29% | OVCAR-8 ovarian 27.3% | OVCAR-5 ovarian 51.7% | OVCAR-4 ovarian 47.4% | OVCAR-3 ovarian 39.4% | HS 578T breast 24.6% | NCI/ADR-RES ovarian 24%

CN1CCN(c2ccc3nc(-c4ccc5nc(-c6ccc(C(F)(F)F)cc6)[nH]c5c4)[nH]c3c2)CC1
inactive: SK-MEL-2 melanoma 103% | EKVX NSCLC 81.6% | SN12C renal 80.3% | UO-31 renal 105% | TK-10 renal 101% | ACHN renal 55.6% | CAKI-1 renal 43% | CCRF-CEM leukemia 21.2% | MOLT-4 leukemia 47.2% | OVCAR-8 ovarian 65.5% | OVCAR-5 ovarian 110% | IGROV1 ovarian 71.2% | HS 578T breast 26.4% | NCI/ADR-RES ovarian 102%
active: SR leukemia -18.5% | RPMI-8226 leukemia -9.04% | OVCAR-3 ovarian -17.3%
